Compounds with a hit are over-represented: about 12% of the library has one in this group of screens.
JMJD2A Tudor: qHTS Assay for Inhibitors of JMJD2A-Tudor Domain; Lysine-specific demethylase 4A (Homo sapiens), O75164; AlphaScreen JMJD2A-Tudor / H3K4me3 peptide binding; Potency, µM (titrated, usually from 114 µM), for inactives: at the highest dose activity change, negative = inhibition, hits mostly inhibitors; 4.4% of 390,000 active; AID 504339, 2011; also: % is scaled to controls: 0 for no effect and ±100 for the full control effect; nearly all actives have a fitted effect of over 50% in size
Target sequence (O75164 whole entry, looked up, the tested form may be a part): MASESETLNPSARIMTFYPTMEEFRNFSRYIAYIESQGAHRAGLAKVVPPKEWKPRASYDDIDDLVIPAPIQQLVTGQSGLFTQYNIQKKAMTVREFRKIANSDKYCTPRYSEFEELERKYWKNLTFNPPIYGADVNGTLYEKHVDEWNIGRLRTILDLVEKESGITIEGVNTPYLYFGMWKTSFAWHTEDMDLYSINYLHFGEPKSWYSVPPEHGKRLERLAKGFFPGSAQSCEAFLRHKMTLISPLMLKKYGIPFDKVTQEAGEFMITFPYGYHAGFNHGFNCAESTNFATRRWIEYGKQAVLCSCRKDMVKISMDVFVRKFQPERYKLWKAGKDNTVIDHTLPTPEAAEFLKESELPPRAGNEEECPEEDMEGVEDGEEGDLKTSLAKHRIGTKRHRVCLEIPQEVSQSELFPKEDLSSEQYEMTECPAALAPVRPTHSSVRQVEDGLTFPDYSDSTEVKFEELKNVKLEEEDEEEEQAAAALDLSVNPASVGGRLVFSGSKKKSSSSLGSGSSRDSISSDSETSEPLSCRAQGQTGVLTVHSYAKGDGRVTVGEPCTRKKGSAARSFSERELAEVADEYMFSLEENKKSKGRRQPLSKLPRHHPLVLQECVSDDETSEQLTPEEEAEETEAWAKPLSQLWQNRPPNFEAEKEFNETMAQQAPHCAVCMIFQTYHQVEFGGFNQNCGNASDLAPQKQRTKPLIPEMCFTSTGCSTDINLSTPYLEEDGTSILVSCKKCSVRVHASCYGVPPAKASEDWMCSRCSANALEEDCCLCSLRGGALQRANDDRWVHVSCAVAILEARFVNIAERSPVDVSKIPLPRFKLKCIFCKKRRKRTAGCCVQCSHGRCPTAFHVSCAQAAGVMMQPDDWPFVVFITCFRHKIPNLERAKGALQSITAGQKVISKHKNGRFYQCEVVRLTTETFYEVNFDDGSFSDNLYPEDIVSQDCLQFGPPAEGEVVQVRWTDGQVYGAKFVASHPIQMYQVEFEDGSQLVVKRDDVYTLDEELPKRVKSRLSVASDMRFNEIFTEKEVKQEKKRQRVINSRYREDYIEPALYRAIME
HP1b chromo inh: HTS for Inhibitors of HP1-beta Chromodomain Interactions with Methylated Histone Tails; 0.56% of 390,000 active; Potency, µM (top dose mostly 114 µM), inactives show top-dose activity change, negative = inhibition, most hits filed as inhibitors; Chromobox protein homolog 1 (Homo sapiens), P83916; AlphaScreen HP1-beta / biotin-H3K9me3 peptide binding; also: nearly all actives have a fitted effect of over 70% in size
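AlphaScreen: HP1-beta (50 nM) preformed 30 min with biotin-H3(1-18)K9me3 peptide (50 nM) in PBS pH 7.4, 0.01% Tween-20. Compound added for 30 min at RT, then streptavidin donor/nickel chelate acceptor beads (10 ug/mL) for 30 min.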
G9a inh: qHTS Assay for Inhibitors of Histone Lysine Methyltransferase G9a | G9a H3K9 monomethylation, AlphaScreen, 2 h | Potency, µM (highest dose often 102 µM), without a hit: top-dose activity, negative = inhibition, usual class: inhibitors | 8.8% of 350,000 active | AID 504332, 2011; also: % is scaled to controls: 0 for no effect and ±100 for the full control effect; nearly all actives have a fitted effect of over 75% in size
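Chemiluminescent proximity detection of H3K9 monomethylation, read after 10 min bead incubation in the dark. Reaction: 20 nM G9a, 500 nM biotin-H3K9 peptide, 20 uM SAM cofactor, 2 h, room temperature, following 15 min enzyme-compound preincubation.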
Sfp inh: qHTS Assay for Inhibitors of Bacillus subtilis Sfp phosphopantetheinyl transferase (PPTase); 4'-phosphopantetheinyl transferase ffp (Bacillus subtilis), Q9F4F7; Biochemical Sfp PPTase activity, qHTS; Potency, µM, for inactives: largest response in the series, negative = inhibition, usual class: inhibitors; 3.5% of 310,000 active; AID 1490, 2009;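 also: the enzyme is Sfp with the accession as filed and its product quenches rhodamine fluorescence; 0% = enzyme reaction without inhibitor and -100% = no enzyme wells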
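Compounds were incubated with enzyme (final 15 nM) for 15 min at room temperature before substrate addition started the reaction. Fluorescence at 525 nm excitation, 598 nm emission was recorded immediately and after 30 minutes.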
BAZ2B block: qHTS Assay for Inhibitors of BAZ2B; Bromodomain adjacent to zinc finger domain protein 2B (Homo sapiens), Q9UIF8; AlphaScreen BAZ2B-H3K14Ac peptide displacement; Potency, µM (series often up to 114 µM), for the others: at the top dose activity change, negative = inhibition, usual class: inhibitors; 4.4% of 360,000 active; also: % is scaled to controls: 0 for no effect and ±100 for the full control effect; nearly all actives have a fitted effect of over 60% in size
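AlphaScreen displacement of biotin-H3(5-23)K14Ac peptide (50 nM final) from BAZ2B (50 nM final) in PBS pH 7.4, 0.01% Tween-20; complex preformed 30 min RT, then compounds (top 110 uM) 30 min RT, beads 20 min dark.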
L3MBTL1 inh: qHTS Assay for the Inhibitors of L3MBTL1. Potency, µM (titrated, usually from 57.1 µM), inactives show at the highest dose activity, negative = inhibition, usual class: inhibitors. AlphaScreen L3MBTL1–H3K9me1 peptide binding. AID 485360, 2010. Lethal(3)malignant brain tumor-like protein 1 (Homo sapiens), Q9Y468. 0.66% of 230,000 active; also: % is scaled to controls: 0 for no effect and ±100 for the full control effect; nearly all actives have a fitted effect of over 60% in size
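AlphaScreen assay: L3MBTL1 (50 nM final) was preincubated 30 min at room temperature with biotinylated H3(1-15)K9me1 peptide (75 nM final), then 30 min with library compounds; streptavidin donor and nickel chelate acceptor beads (10 ug/mL final) added, 30 min dark.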
Starred values were filed as active, the others as inactive; [ ] = remark or other dose. Calls follow the shape of the dose curve; as a rule, active = well fitted curve in the direction sought with a large enough effect; inconclusive = small, poorly fitted or top-dose-only effect, or another doubt; inactive = no such curve, though single readings can be large; an effect the other way counts as inactive or inconclusive. Potency is read from the fitted curve at half-maximal effect.

How did CNC(=O)c1[nH]cnc1C(=O)Nc1ccccc1 do in these assays?
JMJD2A Tudor: -23%; HP1b chromo inh: 22%; G9a inh: 5%[0.501 µM]; BAZ2B block: inconclusive; L3MBTL1 inh: 1%

Results for Cc1ccc(-n2cc(-c3ccccc3)[nH]c2=O)cc1F ?
JMJD2A Tudor: -27%; HP1b chromo inh: 34%; G9a inh: inconclusive; Sfp inh: 5%; BAZ2B block: 2%; L3MBTL1 inh: -7%

Results for COc1ccc2nc(N3CCCC3)c(C#N)cc2c1 ?
JMJD2A Tudor: 63%; HP1b chromo inh: 142%; G9a inh: 118%; Sfp inh: 19%; BAZ2B block: 85%

How did COC(=O)c1cc2oc(C)cc2n1Cc1c(C)cc(C)cc1C do in these assays?
JMJD2A Tudor: -24%; HP1b chromo inh: 20%; G9a inh: 4µM*; BAZ2B block: inconclusive

Results for N#Cc1c(-c2ccc(F)cc2)cc(-c2ccccc2)nc1SCC(=O)NCC(=O)O ?
JMJD2A Tudor: 79µM*; HP1b chromo inh: inconclusive; Sfp inh: 2.2µM*; BAZ2B block: 50µM*; L3MBTL1 inh: 0%

What do the screens show for `O=C(C1=C(O)C(=O)N(CC2CCCO2)C1c1ccccc1[N+](=O)[O-])c1ccco1` (stereo unspecified)?
JMJD2A Tudor: -14%; HP1b chromo inh: 3%; G9a inh: 35µM*; Sfp inh: -7%; BAZ2B block: -3%

Results for CNC(=O)[C@@]1(C)C=C[C@@H](Cc2ccccc2)N1C(=O)OC ?
JMJD2A Tudor: -24%; HP1b chromo inh: 0%; G9a inh: 79µM*; Sfp inh: 2%; BAZ2B block: -16%; L3MBTL1 inh: -8%

Results for Cc1cc(OC(=O)c2ccc3ccccc3c2)c([N+](=O)[O-])c(=O)[nH]1 ?
JMJD2A Tudor: -29%; HP1b chromo inh: 30%; G9a inh: 45µM*; Sfp inh: 11%; BAZ2B block: -22%; L3MBTL1 inh: 7%

Results for NCC(c1ccco1)c1c[nH]c2ccccc12 (stereo unspecified) ?
JMJD2A Tudor: -23%; HP1b chromo inh: 14%; G9a inh: -5%[59 µM]; Sfp inh: 16%; BAZ2B block: -9%; L3MBTL1 inh: -4%

Results for CCCCCC/C=C\CCCCCCCc1cccc(O)c1C(=O)O ?
G9a inh: 3%[2.33 µM]; Sfp inh: 9%

How did Nc1ccccc1C(=O)N(Cc1ccccc1)Cc1ccccc1 do in these assays?
JMJD2A Tudor: -5%; HP1b chromo inh: 15%; G9a inh: 12%[59 µM]; Sfp inh: 27%; BAZ2B block: 0%; L3MBTL1 inh: -11%

How did CCN1CCCc2cc(CN(CCN3CCOCC3)C(=S)Nc3cc(F)cc(F)c3)ccc21 do in these assays?
JMJD2A Tudor: 35µM*; HP1b chromo inh: inconclusive; G9a inh: 16µM*; Sfp inh: 12%; BAZ2B block: 10µM*

What do the screens show for `Cc1cc(=O)n2[nH]c(COc3ccccc3)nc2n1`?
JMJD2A Tudor: 2%; HP1b chromo inh: 32%; G9a inh: 40µM*; Sfp inh: 8%; BAZ2B block: 6%; L3MBTL1 inh: 11%

How did O=[N+]([O-])c1cc([N+](=O)[O-])c(Oc2cccc3c2CCCC3)cc1NN1CCCCC1 do in these assays?
JMJD2A Tudor: -34%; HP1b chromo inh: 0%

How did CC(C)[C@H](NC(=O)[C@@H]1CSSC[C@H](NC(=O)[C@H](CC(=O)O)NC(=O)[C@H](C)NC(=O)[C@@H](NC(=O)CNC(=O)[C@H](C)N)[C@@H](C)O)C(=O)N[C@@H](Cc2ccccc2)C(=O)N[C@@H](Cc2c[nH]c3ccccc23)C(=O)N[C@@H](CCCCN)C(=O)N[C@@H](Cc2ccc(O)cc2)C(=O)N1)C(=O)O do in these assays?
Sfp inh: -2%

From PubChem BioAssay
